Of roughly 7,900 targets only a part is listed; those with a hit were picked by preference. About 0.6% of all pairs of compound and target were hits.
These targets were tested with CCCCN(Cc1ccc(C(=O)NO)cc1)C(=O)Nc1ccccc1 [Nexturastat A] (assay: log2 fold change, soluble protein after heating vs DMSO (PISA); higher = thermal stabilisation; K562 cells, 10 uM, 30 min; active = over 0.2 and 3.5 SD of the protein, either way, in both replicates (recomputed)).
Procedure, shortened: (§1)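 Soluble protein was quantified by TMTpro 16plex LC-MS/MS after channel sums were equalised. It was obtained as the supernatant after 21,000xg for 90 min from pooled aliquots of K562 cells (2×10^6 cells/mL, 10 μM compound, 30 min) heated for 3 min across 48°C-58°C and extracted in PBS with 0.5% NP-40 at 4°C. Thermal stability values are relative to control samples and come from duplicates. They are given as log2 fold changes.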

Chain of UniProt Q8N684 (Q8N684 whole entry, looked up): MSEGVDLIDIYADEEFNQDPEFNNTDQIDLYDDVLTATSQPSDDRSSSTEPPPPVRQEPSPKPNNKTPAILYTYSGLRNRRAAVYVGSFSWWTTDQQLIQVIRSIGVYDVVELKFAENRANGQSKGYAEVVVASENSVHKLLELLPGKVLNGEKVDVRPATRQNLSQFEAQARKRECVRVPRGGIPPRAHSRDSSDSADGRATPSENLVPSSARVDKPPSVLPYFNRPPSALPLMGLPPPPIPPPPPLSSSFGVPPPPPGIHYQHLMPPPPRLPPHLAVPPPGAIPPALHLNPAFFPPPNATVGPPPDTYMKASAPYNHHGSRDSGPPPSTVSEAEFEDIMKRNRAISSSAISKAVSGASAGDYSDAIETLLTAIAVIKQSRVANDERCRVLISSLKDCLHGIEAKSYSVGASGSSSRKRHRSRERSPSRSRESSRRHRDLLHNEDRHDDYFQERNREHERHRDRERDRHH
Chain of UniProt Q14677 (Q14677 whole entry, looked up): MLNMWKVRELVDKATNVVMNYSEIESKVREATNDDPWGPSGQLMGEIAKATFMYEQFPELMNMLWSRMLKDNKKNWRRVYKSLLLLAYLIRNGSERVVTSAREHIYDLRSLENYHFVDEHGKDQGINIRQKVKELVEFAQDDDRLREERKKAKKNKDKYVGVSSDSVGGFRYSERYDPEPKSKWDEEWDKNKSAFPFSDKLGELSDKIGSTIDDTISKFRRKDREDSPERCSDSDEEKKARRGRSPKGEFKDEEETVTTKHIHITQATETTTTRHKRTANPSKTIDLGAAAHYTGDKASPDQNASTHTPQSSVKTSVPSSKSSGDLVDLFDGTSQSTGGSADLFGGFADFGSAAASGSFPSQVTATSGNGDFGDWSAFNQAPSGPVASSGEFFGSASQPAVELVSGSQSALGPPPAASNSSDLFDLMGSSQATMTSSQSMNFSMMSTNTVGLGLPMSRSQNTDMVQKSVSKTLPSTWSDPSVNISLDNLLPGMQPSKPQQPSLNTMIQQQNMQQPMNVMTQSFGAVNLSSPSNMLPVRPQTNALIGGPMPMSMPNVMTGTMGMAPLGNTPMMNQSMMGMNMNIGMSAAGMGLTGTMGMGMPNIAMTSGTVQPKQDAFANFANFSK
Chain of UniProt Q8IUI8 (Q8IUI8 whole entry, looked up): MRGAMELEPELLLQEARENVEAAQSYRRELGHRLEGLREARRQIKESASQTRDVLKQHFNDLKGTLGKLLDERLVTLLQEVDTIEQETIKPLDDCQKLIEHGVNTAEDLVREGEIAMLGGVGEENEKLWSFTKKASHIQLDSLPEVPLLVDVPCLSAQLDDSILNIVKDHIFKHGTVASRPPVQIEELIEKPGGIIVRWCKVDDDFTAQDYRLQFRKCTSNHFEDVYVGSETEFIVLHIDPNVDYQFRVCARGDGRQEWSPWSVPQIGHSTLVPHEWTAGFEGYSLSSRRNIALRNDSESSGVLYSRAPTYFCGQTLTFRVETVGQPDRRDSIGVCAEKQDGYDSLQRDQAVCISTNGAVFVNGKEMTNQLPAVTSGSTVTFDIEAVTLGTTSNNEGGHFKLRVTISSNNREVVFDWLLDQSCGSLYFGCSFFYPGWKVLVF
Chain of UniProt Q8IWV2 (Q8IWV2 whole entry, looked up): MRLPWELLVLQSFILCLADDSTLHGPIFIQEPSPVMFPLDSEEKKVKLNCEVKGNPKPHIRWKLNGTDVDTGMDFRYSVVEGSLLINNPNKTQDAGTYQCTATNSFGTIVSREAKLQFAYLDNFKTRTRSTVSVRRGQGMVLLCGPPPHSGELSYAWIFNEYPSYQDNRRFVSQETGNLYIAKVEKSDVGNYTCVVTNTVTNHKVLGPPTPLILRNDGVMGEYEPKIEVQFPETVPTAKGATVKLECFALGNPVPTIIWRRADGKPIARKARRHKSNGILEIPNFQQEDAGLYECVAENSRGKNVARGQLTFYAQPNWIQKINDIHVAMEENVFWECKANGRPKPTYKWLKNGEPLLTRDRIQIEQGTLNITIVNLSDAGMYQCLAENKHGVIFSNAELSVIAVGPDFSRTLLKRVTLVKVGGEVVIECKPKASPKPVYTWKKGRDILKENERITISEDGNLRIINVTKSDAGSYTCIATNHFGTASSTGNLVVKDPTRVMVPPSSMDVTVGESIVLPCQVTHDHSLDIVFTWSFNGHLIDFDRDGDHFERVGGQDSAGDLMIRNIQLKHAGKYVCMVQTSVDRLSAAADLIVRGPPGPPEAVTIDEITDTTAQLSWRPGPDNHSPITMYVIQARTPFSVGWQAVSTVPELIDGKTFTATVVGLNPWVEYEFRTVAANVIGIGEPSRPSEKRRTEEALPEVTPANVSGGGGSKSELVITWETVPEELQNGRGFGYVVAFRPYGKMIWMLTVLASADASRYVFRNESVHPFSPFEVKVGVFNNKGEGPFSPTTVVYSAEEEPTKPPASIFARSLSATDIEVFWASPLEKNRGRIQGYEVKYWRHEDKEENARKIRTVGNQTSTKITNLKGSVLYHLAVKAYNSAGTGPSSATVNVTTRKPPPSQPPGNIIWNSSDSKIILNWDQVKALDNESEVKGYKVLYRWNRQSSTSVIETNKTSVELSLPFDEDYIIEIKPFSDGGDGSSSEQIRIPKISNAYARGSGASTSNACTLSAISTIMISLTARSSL
Chain of UniProt P67870 (P67870 whole entry, looked up): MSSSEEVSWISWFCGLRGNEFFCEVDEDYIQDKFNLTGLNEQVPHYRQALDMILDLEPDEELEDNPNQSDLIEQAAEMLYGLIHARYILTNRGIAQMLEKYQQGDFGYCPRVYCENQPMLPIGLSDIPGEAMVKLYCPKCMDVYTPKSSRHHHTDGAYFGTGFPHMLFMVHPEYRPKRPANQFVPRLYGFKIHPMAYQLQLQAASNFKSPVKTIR
Chain of UniProt Q96RR4 (Q96RR4 whole entry, looked up): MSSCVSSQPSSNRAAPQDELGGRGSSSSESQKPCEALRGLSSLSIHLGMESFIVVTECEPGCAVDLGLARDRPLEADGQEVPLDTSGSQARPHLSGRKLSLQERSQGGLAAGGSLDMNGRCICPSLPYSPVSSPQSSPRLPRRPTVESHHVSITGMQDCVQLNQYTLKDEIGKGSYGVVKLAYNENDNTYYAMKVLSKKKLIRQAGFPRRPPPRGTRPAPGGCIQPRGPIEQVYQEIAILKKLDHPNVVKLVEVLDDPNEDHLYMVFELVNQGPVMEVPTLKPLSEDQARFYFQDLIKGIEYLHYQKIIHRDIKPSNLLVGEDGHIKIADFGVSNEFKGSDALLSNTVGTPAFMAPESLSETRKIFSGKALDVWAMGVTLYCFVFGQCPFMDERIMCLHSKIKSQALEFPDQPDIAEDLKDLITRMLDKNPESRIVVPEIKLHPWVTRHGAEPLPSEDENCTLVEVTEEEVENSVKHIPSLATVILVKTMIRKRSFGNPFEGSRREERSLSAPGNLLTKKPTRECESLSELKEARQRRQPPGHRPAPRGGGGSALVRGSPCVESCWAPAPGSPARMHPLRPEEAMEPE
Chain of UniProt Q8N1A6 (Q8N1A6 whole entry, looked up): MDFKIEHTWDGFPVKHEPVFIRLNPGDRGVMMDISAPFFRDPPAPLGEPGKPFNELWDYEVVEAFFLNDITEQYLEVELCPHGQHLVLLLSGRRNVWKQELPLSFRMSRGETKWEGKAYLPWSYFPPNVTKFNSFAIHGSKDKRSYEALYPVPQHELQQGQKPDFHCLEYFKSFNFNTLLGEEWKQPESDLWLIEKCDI
Chain of UniProt P83916 (P83916 whole entry, looked up): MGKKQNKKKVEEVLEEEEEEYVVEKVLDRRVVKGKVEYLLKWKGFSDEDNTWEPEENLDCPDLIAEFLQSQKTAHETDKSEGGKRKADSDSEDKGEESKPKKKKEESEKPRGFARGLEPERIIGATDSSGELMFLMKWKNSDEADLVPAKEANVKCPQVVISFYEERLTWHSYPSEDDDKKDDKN
Chain of UniProt Q01459 (Q01459 whole entry, looked up): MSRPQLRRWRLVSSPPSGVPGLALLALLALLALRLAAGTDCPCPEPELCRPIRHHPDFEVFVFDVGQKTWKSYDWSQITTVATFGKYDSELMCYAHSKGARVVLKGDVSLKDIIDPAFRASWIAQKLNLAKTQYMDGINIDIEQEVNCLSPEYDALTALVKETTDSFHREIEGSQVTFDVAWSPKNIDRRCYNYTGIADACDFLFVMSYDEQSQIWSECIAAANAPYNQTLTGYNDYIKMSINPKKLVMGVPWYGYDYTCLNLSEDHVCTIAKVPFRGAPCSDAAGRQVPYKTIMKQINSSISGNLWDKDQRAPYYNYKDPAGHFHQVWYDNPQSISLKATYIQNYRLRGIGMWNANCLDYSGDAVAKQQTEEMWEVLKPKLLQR
Chain of UniProt Q8WUX2 (Q8WUX2 whole entry, looked up): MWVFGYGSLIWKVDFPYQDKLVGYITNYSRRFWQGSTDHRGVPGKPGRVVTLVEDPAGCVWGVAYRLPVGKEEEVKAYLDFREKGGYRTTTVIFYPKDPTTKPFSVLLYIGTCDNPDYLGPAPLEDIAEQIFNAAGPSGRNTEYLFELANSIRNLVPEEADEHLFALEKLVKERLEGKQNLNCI
Chain of UniProt Q9UNS2 (Q9UNS2 whole entry, looked up): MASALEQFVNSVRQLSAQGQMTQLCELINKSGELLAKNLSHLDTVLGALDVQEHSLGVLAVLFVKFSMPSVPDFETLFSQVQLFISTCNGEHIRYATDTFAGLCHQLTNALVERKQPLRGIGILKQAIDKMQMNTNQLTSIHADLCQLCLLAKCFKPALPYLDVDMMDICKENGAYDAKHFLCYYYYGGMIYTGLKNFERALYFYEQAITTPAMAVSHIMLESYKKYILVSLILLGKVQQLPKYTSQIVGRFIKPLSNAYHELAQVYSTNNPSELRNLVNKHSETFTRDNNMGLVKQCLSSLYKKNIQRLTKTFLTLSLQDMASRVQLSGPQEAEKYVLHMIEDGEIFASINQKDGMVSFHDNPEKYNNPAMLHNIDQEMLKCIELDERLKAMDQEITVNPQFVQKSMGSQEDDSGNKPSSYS
Chain of UniProt Q99653 (Q99653 whole entry, looked up): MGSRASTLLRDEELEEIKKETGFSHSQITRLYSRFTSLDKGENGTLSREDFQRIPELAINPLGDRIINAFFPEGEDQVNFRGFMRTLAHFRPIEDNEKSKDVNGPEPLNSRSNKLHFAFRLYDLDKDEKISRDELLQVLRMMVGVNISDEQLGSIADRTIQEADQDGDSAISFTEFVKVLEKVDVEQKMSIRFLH

Target | log2 fold change
CERT isoform 3 (UniProt Q9Y5P4) | -0.048 (inactive)
CCDC57 (UniProt Q2TAC2) | -0.049 (inactive)
CRKL (UniProt P46109) | -0.003 (inactive)
CBX1 (UniProt P83916) | -0.026 (inactive)
CBX5 (UniProt P45973) | 0.027 (inactive)
CRLF3 (UniProt Q8IUI8) | 0.005 (inactive)
CASC3 (UniProt O15234) | -0.004 (inactive)
CD55 isoform 7 (UniProt P08174) | 0.072 (inactive)
CALCOCO2 isoform 4 (UniProt Q13137) | 0.019 (inactive)
CETN3 (UniProt O15182) | -0.01 (inactive)
CHAC2 (UniProt Q8WUX2) | -0.026 (inactive)
CPSF7 isoform 3 (UniProt Q8N684) | -0.003 (inactive)
CNTN4 (UniProt Q8IWV2) | 0.342 (inactive)
CD63 (UniProt P08962) | -0.072 (inactive)
CCDC59 (UniProt Q9P031) | 0.549 (active)
CBR1 (UniProt P16152) | -0.032 (inactive)
CHP1 (UniProt Q99653) | 0.016 (inactive)
CLINT1 isoform 3 (UniProt Q14677) | 0.122 (inactive)

Target | log2 fold change
COMMD2 (UniProt Q86X83) | 0.022 (inactive)
C9orf72 (UniProt Q96LT7) | -0.102 (inactive)
CLUH (UniProt O75153) | -0.022 (inactive)
CERS2 (UniProt Q96G23) | -0.083 (inactive)
CKB (UniProt P12277) | -0.032 (inactive)
CHCHD1 (UniProt Q96BP2) | 0.141 (inactive)
CDK5RAP3 isoform 4 (UniProt Q96JB5) | 0.051 (inactive)
CAD (UniProt P27708) | 0 (inactive)
CSTF3 (UniProt Q12996) | -0.072 (inactive)
CSNK2B (UniProt P67870) | -0.021 (inactive)
CCZ1 (UniProt P86791) | 0.009 (inactive)
CDC42SE1 (UniProt Q9NRR8) | -0.115 (inactive)
COPS3 (UniProt Q9UNS2) | -0.02 (inactive)
C4orf33 (UniProt Q8N1A6) | 0.018 (inactive)
CTBS (UniProt Q01459) | 0.043 (inactive)
CALB1 (UniProt P05937) | -0.023 (inactive)
CAMKK2 (UniProt Q96RR4) | 0.154 (inactive)
CAMSAP1 isoform 3 (UniProt Q5T5Y3) | 0.168 (inactive)

What follows are targets tested with CCCS(=O)(=O)Nc1ccc(F)c(C(=O)c2c[nH]c3ncc(-c4ccc(Cl)cc4)cc23)c1F [vemurafenib] in the same assay as above.
Procedure, shortened: as §1

Target | log2 fold change
CERT isoform 3 (UniProt Q9Y5P4) | 0.101 (inactive)
CCDC57 (UniProt Q2TAC2) | 0 (inactive)
CRKL (UniProt P46109) | -0.018 (inactive)
CBX1 (UniProt P83916) | 0.07 (inactive)
CBX5 (UniProt P45973) | 0.045 (inactive)
CRLF3 (UniProt Q8IUI8) | 0.057 (inactive)
CASC3 (UniProt O15234) | -0.156 (inactive)
CD55 isoform 7 (UniProt P08174) | -0.031 (inactive)
CALCOCO2 isoform 4 (UniProt Q13137) | 0.012 (inactive)
CETN3 (UniProt O15182) | -0.056 (inactive)
CHAC2 (UniProt Q8WUX2) | 0.04 (inactive)
CPSF7 isoform 3 (UniProt Q8N684) | 0.018 (inactive)
CNTN4 (UniProt Q8IWV2) | -0.038 (inactive)
CD63 (UniProt P08962) | 0.064 (inactive)
CCDC59 (UniProt Q9P031) | -0.037 (inactive)
CBR1 (UniProt P16152) | -0.001 (inactive)
CHP1 (UniProt Q99653) | 0.141 (inactive)
CLINT1 isoform 3 (UniProt Q14677) | -0.049 (inactive)

Target | log2 fold change
COMMD2 (UniProt Q86X83) | 0.023 (inactive)
C9orf72 (UniProt Q96LT7) | -0.139 (inactive)
CLUH (UniProt O75153) | 0.047 (inactive)
CERS2 (UniProt Q96G23) | -0.018 (inactive)
CKB (UniProt P12277) | 0 (inactive)
CHCHD1 (UniProt Q96BP2) | -0.044 (inactive)
CDK5RAP3 isoform 4 (UniProt Q96JB5) | 0.044 (inactive)
CAD (UniProt P27708) | -0.041 (inactive)
CSTF3 (UniProt Q12996) | -0.005 (inactive)
CSNK2B (UniProt P67870) | 0.026 (inactive)
CCZ1 (UniProt P86791) | 0.024 (inactive)
CDC42SE1 (UniProt Q9NRR8) | -0.007 (inactive)
COPS3 (UniProt Q9UNS2) | 0.004 (inactive)
C4orf33 (UniProt Q8N1A6) | -0.01 (inactive)
CTBS (UniProt Q01459) | 0.093 (inactive)
CALB1 (UniProt P05937) | 0.057 (inactive)
CAMKK2 (UniProt Q96RR4) | 0.037 (inactive)
CAMSAP1 isoform 3 (UniProt Q5T5Y3) | -0.274 (inactive)

From the supplement of paper PMC10849652
